# High-throughput results: PubChem, several laboratories
# SKKanGAS inh = inhibitors of SKKanGAS S. pyogenes growth in kanamycin (SK-promoter or general growth effect); BacTiter-Glo, 6 h; inhibition, % at 7.5 µM; actives 1.3% (n = 300,000);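 active = mean replicate score, as percent of positive control median, at least 50; inconclusive = mean below 50 but one replicate at or above 50; inactive = mean and every replicate below 50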;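 note: strain carries kanamycin resistance gene driven by streptokinase promoter and grows in 40 µg/ml kanamycin; loss of luminescence reflects streptokinase promoter inhibition or plain growth inhibition; 0% = median of DMSO wells and 100% = positive control at its reference dose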
# Calb FLC = affects C. albicans growth with fluconazole; growth inhibition, % (no concentration beside the values); actives 0.57% (n = 300,000); AID 1979; C. albicans CaCi-2 (fluconazole-resistant clinical isolate) + fluconazole, Alamar Blue growth, 48 h;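 active = growth inhibition above about 58% in most replicates, limit read from the data, passing the limit was not always enough; inconclusive = exactly half the replicates above a set limit; inactive = most replicates below a set limit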;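 note: all wells also contain fluconazole at 8 µg/ml as a sub-toxic cotreatment; 0% = median of DMSO wells and 100% = median of geldanamycin control wells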
# MPTP block = inhibitors of mitochondrial permeability transition pore; actives 1.4% (n = 360,000); isolated mouse mitochondria, Ca2+ swelling absorbance, 30 min; inhibition, % at 10 µM;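 active = inhibition of 50% or more, scaled per plate between neutral and stimulator controls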;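 note: 0% = DMSO wells given calcium and 100% = 1 mM EGTA wells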
# CSC inhib = cancer stem cell inhibition. cancer stem cell-like cells viability, luminescence. inhibition, % at 7.5 µM. actives 1.1% (n = 300,000). AID 2717; in the data active = inhibition above about 75%; inconclusive = no clear call, values can overlap the other calls; tested in HMLE shEcad cells
# Beta apoptosis = blocks beta cell apoptosis. INS-1E cytokine-induced death, ATP luminescence, 48 h; percent of positive-control rescue, neutral wells zero. protection from apoptosis, % (no concentration beside the values). actives 0.8% (n = 300,000). AID 435005;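 active = Every replicate reaches about 75%, or at least half do and their mean reaches it too, limit read from the data; inconclusive = At least half of replicates reach the limit but their mean does not; inactive = Under half of replicates reach the limit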;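 note: 0% = cytokine-treated negative control wells and 100% = positive control rescue; higher means more ATP so stronger rescue from cytokine killing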
# Mdm2-MdmX inh = disrupts the human Mdm2-MdmX interaction; actives 3% (n = 330,000); AID 485346; SaOS-2 split-luciferase Mdm2/MdmX complementation, luminescence; inhibition, % at 8 µM;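 active = inhibition of at least 50% at 8 µM in the primary screen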
# Target sequence (O15151 whole entry, looked up): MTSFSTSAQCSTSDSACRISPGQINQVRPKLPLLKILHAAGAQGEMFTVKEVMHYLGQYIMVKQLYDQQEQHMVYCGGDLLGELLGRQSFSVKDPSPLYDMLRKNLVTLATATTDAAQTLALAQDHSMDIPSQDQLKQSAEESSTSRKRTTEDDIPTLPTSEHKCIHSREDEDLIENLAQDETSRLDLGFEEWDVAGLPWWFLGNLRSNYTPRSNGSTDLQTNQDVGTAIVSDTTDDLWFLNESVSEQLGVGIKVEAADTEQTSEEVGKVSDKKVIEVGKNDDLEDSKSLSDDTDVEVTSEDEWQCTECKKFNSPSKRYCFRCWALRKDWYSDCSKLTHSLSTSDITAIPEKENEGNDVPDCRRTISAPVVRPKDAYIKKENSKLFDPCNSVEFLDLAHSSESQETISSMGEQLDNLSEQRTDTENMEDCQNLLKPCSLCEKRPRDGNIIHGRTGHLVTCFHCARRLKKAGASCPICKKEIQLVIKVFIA
# Target sequence (Q00987 whole entry, looked up): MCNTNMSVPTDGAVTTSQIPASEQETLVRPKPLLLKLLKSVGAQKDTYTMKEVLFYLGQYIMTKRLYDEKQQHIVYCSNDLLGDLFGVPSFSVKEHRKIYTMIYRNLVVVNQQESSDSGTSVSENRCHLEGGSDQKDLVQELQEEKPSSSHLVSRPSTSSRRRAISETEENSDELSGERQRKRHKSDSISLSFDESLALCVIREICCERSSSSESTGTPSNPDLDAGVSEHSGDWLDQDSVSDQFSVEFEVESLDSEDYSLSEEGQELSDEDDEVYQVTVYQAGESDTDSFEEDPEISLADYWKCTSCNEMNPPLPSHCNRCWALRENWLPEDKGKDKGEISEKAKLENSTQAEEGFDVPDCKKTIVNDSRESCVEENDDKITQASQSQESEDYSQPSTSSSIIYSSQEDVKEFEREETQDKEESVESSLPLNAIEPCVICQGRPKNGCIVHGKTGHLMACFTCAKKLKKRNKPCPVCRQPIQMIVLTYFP
# Mdm2 MdmX conf = confirmation of human Mdm2/MdmX interaction inhibitors; actives 55% (n = 10,000); Mdm2-MdmX binding, luminescent assay; inhibition, % at 8 µM; shares compounds with Mdm2-MdmX inh; in the data active = inhibition above about 40%
# FLuc counter = full-length luciferase inhibition in Mdm2/MdmX counter-screen; shares compounds with Mdm2-MdmX inh; SaOS-2 full-length luciferase counterscreen, luminescence; actives 77% (n = 6,200); AID 504607; inhibition, % at 8 µM;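 active = mean inhibition at 8 µM reaching about 37%, which flags the compound as non-specific, limit read from the data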;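 note: p53-null SaOS-2 cells with luciferase driven by a doxycycline-inducible promoter; compound on cells about two nights before reading with doxycycline added after day one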
# An asterisk follows results filed as active; ? = inconclusive; · = not tested or not shown; + = active, no number. A selection: hits, their analogues and other compounds. The true share with any hit is near 5.4%.
SMILES,SKKanGAS inh,Calb FLC,MPTP block,CSC inhib,Beta apoptosis,Mdm2-MdmX inh,Mdm2 MdmX conf,FLuc counter
Cc1nc(N=Nc2ccc(O)cc2)n[nH]1,6,-4,0,18,21,0,·,·
COc1cccc(N2CCN(c3ncnc4c3cnn4-c3ccc(C)cc3C)CC2)c1,20,12,21,42,49,90*,100*,28
Cc1nn2c(N3CCN(C)CC3)cc(C(C)(C)C)nc2c1-c1ccccc1,33,36,-6,25,0,58*,41*,76*
COc1ccc(S(=O)(=O)N2CCOCC2)cc1NC(=O)CC1CCCC1,·,·,-1,·,-3,-18,·,·
CCOC(=O)c1c(-c2ccccc2)oc2cc(CN(C)C)c(O)c(CN(C)C)c12,-2,-3,5,94*,-15,54*,62*,48*
O=C(O)CC(CC(=O)O)c1ccsc1,·,·,-1,-10,-3,-19,·,·
COc1ccc2nc(N=Nc3ccc(O)c4ccccc34)sc2c1,-9,-5,6,92*,?,66*,78*,35
Cc1cc(N2CC(C)OC(C)C2)nc2ccccc12 (stereo unspecified),-4,2,0,-4,-7,14,·,·
O=C1NC2(C=Cc3c(ccc4ccccc34)O2)Oc2ccccc21 (stereo unspecified),-6,9,1,43,0,35,·,·
CCOC(=O)c1c(NC(=O)CSc2ncccn2)sc2c1CC(C)(C)NC2(C)C,-3,10,0,-17,-7,35,·,·
FC(F)(F)c1nnc(N2CCN(c3ccc(Cl)cc3)CC2)s1,0,6,1,-9,-2,40,·,·
Cc1cc(C)n(-c2nc(Nc3ccccc3C(F)(F)F)nc(-n3nc(C)cc3C)n2)n1,135*,21,-7,59,82*,69*,35,·
Cc1c(C(=O)N2CCN(c3ccc(F)cc3)CC2)sc2ncnc(N3CCN(c4ccccn4)CC3)c12,26,11,0,14,11,53*,29,61*
COc1ccc(-c2ccc3oc(-c4ccc(OC)cc4)c(-c4ccc(OC)cc4)c3c2)cc1,-5,-5,1,14,2,4,·,·
C=CCOc1ccc(C2/C(=C(\O)c3ccc4c(c3)CC(C)O4)C(=O)C(=O)N2CCN2CCOCC2)cc1OCC (stereo unspecified),-1,·,-1,-4,-11,-1,·,·
CCOC(=O)/C=c1\s/c(=C\c2ccc3cc(OC)ccc3c2)c(=O)n1CC(=O)NCc1ccc2c(c1)OCO2,3,11,2,9,-1,79*,14,·
COc1ccc(Nc2cc3n(c(=O)n2)CCc2cc(OC)c(OC)cc2-3)cc1,0,2,1,16,19,24,·,·
CC1(C)Cc2c(c(N3CCOCC3)nc3sc4c(NCC5CCCO5)nnnc4c23)CS1 (stereo unspecified),14,0,-1,3,-3,70*,52*,69*
O=C(OCC(=O)c1c[nH]c2ccccc12)c1ccc([N+](=O)[O-])s1,15,6,0,0,-2,-1,·,·
COc1ccc(-c2ccc(F)cc2)cc1[C@H]1[C@H]2C=CC[C@@H](C)[C@@H]2C(=O)N1Cc1ccccc1,32,-7,3,-6,-6,61*,44*,50*
CCn1c(=O)n(CC)c2cc(N3CCCC3)c(NC(=O)c3cc(Br)ccc3OC)cc21,65*,25,·,15,47,75*,20,·
COc1ccccc1CNS(=O)(=O)c1ccc(-c2cnc(C3CC3)o2)cc1,-3,18,5,65,19,54*,55*,66*
Cc1ccc(/C=N/Nc2ccc(Cl)c(C(=O)O)c2)s1,7,-5,-1,-13,-1,-164,·,·
Cc1ccc(NC(=S)NCc2cccnc2)cc1,-4,-5,-2,-3,-3,15,·,·
CCN(CC)C1CCN(C(=O)c2ccc(OC3CCN(CCc4ccccc4)CC3)cc2)C1 (stereo unspecified),5,-7,2,3,1,56*,44*,74*
SMILES,SKKanGAS inh,Calb FLC,MPTP block,CSC inhib,Beta apoptosis,Mdm2-MdmX inh,Mdm2 MdmX conf,FLuc counter
CCCCNc1c(-c2ccc(OC)c(SC3CCCCC3)c2)nc2cc(C)ccn12,72*,1,44,92*,18,64*,21,·
COc1ccc(-c2oc3cc(OC)c(O)c(OC)c3c(=O)c2OC)cc1O,0,11,1,0,11,64*,42*,28
CC(=O)c1ccc(N2CCN(C(=O)c3cc(-c4ccncc4)nc4ccc(Cl)cc34)CC2)cc1,1,-7,-1,1,3,63*,30,·
COc1ccccc1CCNC(=O)CCSc1nc(-c2ccco2)cc(C(F)(F)F)n1,6,6,2,21,6,23,·,·
Cc1cc(C)nc(/N=C(\N)Nc2ccc(OCc3ccccc3)cc2)n1,-1,-18,34,44,45,54*,35,·
C/C(=N\Nc1ccc([N+](=O)[O-])cc1)c1ccc(O)cc1,-4,113*,-1,28,0,-23,·,·
CCc1c(C)sc(NC(=O)c2cc(-c3cc(OC)ccc3OC)on2)c1C#N,1,-2,1,30,-5,97*,46*,68*
O=C(NC1CCCCCC1)C(=O)NC1CCCC1,0,-1,2,-12,-1,-71,·,·
COc1cc(Cn2c(-c3nonc3N)nc3ccccc32)ccc1C,13,-3,0,59,13,55*,62*,46*
CC1(Cc2ccc(F)cc2)C(=O)Nc2c(Cl)cccc21 (stereo unspecified),·,·,0,·,·,·,·,·
CCCN(C(=O)CSc1n[nH]c(-c2ccc(OC)cc2)n1)c1c(N)n(Cc2ccccc2)c(=O)[nH]c1=O,-13,0,0,2,-5,26,·,·
C[C@H](CO)N1C[C@H](C)[C@@H](CN(C)C(=O)c2ccccc2)OCc2cn(nn2)CCCC1=O,·,·,-2,·,·,·,·,·
COC(=O)c1ccc(C(NC(=O)OCc2ccccc2)/C(F)=C/[C@@H](C)C(=O)NCc2ccc(OC)c(OC)c2)cc1 (stereo partly specified),·,·,0,0,4,89*,5,·
COc1ccc(C2C(O)C(c3c[nH]c4ccccc34)=NN2C(=O)CCl)cc1 (stereo unspecified),5,3,0,109*,129*,98*,97*,1
Cn1c(NC(=O)CC(C)(C)C)cc(=O)n(C)c1=O,·,·,-1,-4,-8,-32,·,·
COc1ccc([C@H]2[C@H]3C=CC[C@@H](C)[C@@H]3C(=O)N2Cc2ccccc2)cc1Cl,22,-13,-2,6,-17,34,·,·
Cc1nn(Cc2ccc(Cl)cc2Cl)c(C)c1NC(=O)CCl,-4,0,0,-6,-9,78*,92*,62*
COc1ccccc1CNC(=O)c1ccc(NC(=O)CC2SC(N3CCCC3)=NC2=O)cc1 (stereo unspecified),·,·,-1,-23,3,-4,·,·
